A selection: hits, their analogues and other compounds. The true share with any hit is near 9.4%.
AMA1-RON2 inh: disrupts binding of P. falciparum AMA1 to RON2 | AlphaScreen AMA1-biotinylated RON2 peptide binding | Potency, µM (series often up to 58.2 µM), for inactives: top-dose activity change, negative = inhibition, most hits filed as inhibitors | 0.2% of 360,000 active;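 also: 0% = vehicle wells and -100% = peptide control; nearly all actives have a fitted effect of over 45% in size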
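AMA1 (3D7) with his tag at 25 nM final met compounds first, then biotinylated RON2 peptide at 25 nM; detection used donor plus acceptor beads, 10 µg/mL apiece, read by AlphaScreen after 30 min at room temperature.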
SARS PLpro yeast: SARS-CoV PLP inhibition in yeast; Potency, µM (titrated, usually from 32.9 µM), for the others: at the highest dose activity, positive = growth rescue, hits mostly activators; 0.19% of 330,000 active; S. cerevisiae expressing SARS-CoV PLpro, growth rescue; calls by dose curve; also: 0% is about no effect; nearly all actives have a fitted effect of over 55% in size
Pf growth 96h: P. falciparum growth inhibition at 96 hours; 6.9% of 320,000 active; Potency, µM (titrated, usually from 28.7 µM), for inactives: top-dose activity change, negative = inhibition, actives largely listed as inhibitors; AID 504834; P. falciparum luciferase reporter growth, 96 h; also: % is scaled to controls: 0 for no effect and ±100 for the full control effect
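P. falciparum expressing integrated firefly luciferase, in erythrocytes at 2% hematocrit, 0.05% parasitemia, incubated with compounds 96 h at 37 C, 5% CO2. Growth inhibition read as loss of luminescence; two-generation exposure targets delayed-death apicoplast inhibitors.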
Pf growth 48h: inhibits P. falciparum growth in the first generation, 48 h. P. falciparum luciferase growth in erythrocytes, 48 h. Potency, µM (top dose mostly 28.7 µM), without a hit: top-dose activity change, negative = inhibition, most hits filed as inhibitors. 5.9% of 310,000 active; also: % is scaled to controls: 0 for no effect and ±100 for the full control effect
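Here the parasites carry a stable luciferase gene and grow inside erythrocytes in Albumax-based RPMI medium with compound for one erythrocytic cycle. Activity is scored as loss of luminescent signal.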
An asterisk follows results filed as active; ? = inconclusive; . = no result shown; [ ] = another dose, or the depositor's remark. Unless noted, calls follow the shape of the dose curve; as a rule, active = well fitted curve in the direction sought with a large enough effect; inconclusive = small, poorly fitted or top-dose-only effect, or another doubt; inactive = no such curve, though single readings can be large; an effect the other way counts as inactive or inconclusive. Potency is read from the fitted curve at half-maximal effect.

SMILES	AMA1-RON2 inh	SARS PLpro yeast	Pf growth 96h	Pf growth 48h
Cc1nc2ccc(Cl)cc2c(=O)n1-c1ccc([N+](=O)[O-])cc1	-10.8%	-2.2%	-7.6%	-15.8%
COc1ccc(NS(=O)(=O)c2ccc(OC)c(NC(=O)CCC3CCCCC3)c2)cc1	-6.6%	8.0%	-10.5%	-25.0%
CC12CC3CC(C)(C1)CC(C(=O)NC1=NCCS1)(C3)C2	20.7%	-12.4%	11.7µM*	.
COc1cccc(C2=NN(C(=O)c3ccco3)C(c3ccco3)C2)c1 (centres undefined)	-3.5%	1.2%	-23.1%	-3.3%
COc1ccc(O[C@H]2C=C[C@@H](c3ccccc3)O[C@@H]2COC(=O)CC/C(C)=N/O[C@H](C)c2cn([C@@H]3COC[C@H]3O)nn2)cc1	.	5.0%	?	14.7µM*
COc1ccc(/C=N/Nc2nc(-c3cccc(S(=O)(=O)N4CCCC4)c3)cs2)cc1OC	15.5%	18.9%	11.7µM*	9.28µM*
CCCn1c(=O)c2ccccc2n2c(SCc3c(C(=O)OCC)oc4ccccc34)nnc12	-10.0%	7.4%	-6.8%	?
C#CCOCCOCCOCCNc1nc(N2CCOCC2)nc(N2CCN(C(=O)[C@H](Cc3cc4ccccc4[nH]3)n3cc([C@@H](N)C(C)CC)nn3)CC2)n1 (some centres undefined)	-1.9%	-2.0%	2.94µM*	?
COc1ccc(CN2C(=NC(=O)C3CCCCC3)SC3CS(=O)(=O)CC32)cc1 (centres undefined)	1.6%	10.3%	14.7µM*	?
COc1ccc(-n2nnnc2SCC(=O)NC2CC2)cc1	0.0%	-0.2%	8.9%	-12.8%
Cc1cccc(Nc2ccc(S(=O)(=O)N3CCOCC3)cc2[N+](=O)[O-])c1	?	-1.6%	?	-23.8%
COc1cccc(-n2nc(C(=O)NCC3CCCO3)c3ccccc3c2=O)c1 (centres undefined)	-1.9%	-3.6%	3.7µM*	-16.1%
O=C(Nc1ncc(Cc2ccccc2Cl)s1)c1ccc(-c2cccc([N+](=O)[O-])c2)o1	82.0%	8.0%	37.0%	?
CCC(=O)c1ccc(N2CCN(S(=O)(=O)c3ccccc3)CC2)c(F)c1	4.2%	0.1%	9.28µM*	-5.4%
COc1ccccc1N1CCN(C(=O)C2CCCCN2S(=O)(=O)c2ccc(C)cc2)CC1 (centres undefined)	-5.8%	-0.6%	-18.7%	?
COc1ccc(NC(=O)CCC(=O)N(Cc2ccc(OC)c(OC)c2)c2nccs2)c(OC)c1	-27.4%	0.7%	2.94µM*	7.3%
O=C(Nc1cccc(Cl)c1)N1CCN(C2c3ccccc3-c3ccccc32)CC1	-7.4%	-0.6%	?	9.28µM*
Cc1c(C(=O)Nc2ccc(S(=O)(=O)N(C)C3CCN(C)CC3)cc2)oc2ccccc12	-10.3%[11.6 µM]	-10.3%	?	4.65µM*
O=C(N/N=C/c1cn(-c2cccs2)nc1-c1ccccc1)c1ccccc1O	64.0%	-70.6%	6.57µM*	?
COCCn1c(=NC(=O)/C=C/c2cccs2)sc2cc(NC(C)=O)ccc21	-4.2%	-9.9%	8.28µM*	?
O=C(CN1CCN(c2ccccn2)CC1)Nc1ccc(F)cc1F	0.0%	-2.1%	15.0%	21.2%
CNc1snc(C)c1C(=O)OCC(=O)c1ccc(Cl)cc1	4.9%	-20.5%	?	?
O=C(/C=C/c1ccccc1)NC1CCSC1=O (centres undefined)	-16.3%	-31.8%	10.4µM*	34.8%
CC1CC(=S)Nc2ccccc2N1C(=O)Nc1ccccc1 (centres undefined)	-5.4%	4.0%	?	3.29µM*
Cc1cccc(C)c1OCC(=O)NCc1nnc(SCC(=O)NC2CCCCC2)n1C	-0.3%	-2.7%	26.9%	11.7µM*
SMILES	AMA1-RON2 inh	SARS PLpro yeast	Pf growth 96h	Pf growth 48h
CC(C)(C)NC(=O)C(OC(=O)Cn1nnc(-c2ccc(F)cc2)n1)c1ccncc1 (centres undefined)	8.4%	13.6%	9.28µM*	17.5%
Cc1nc2ccccc2n1CCOc1ccc(F)cc1	7.3%	?	10.4%	?
Cc1c(NC(=O)CN2CCN(c3ccccc3)CC2)c(=O)n(-c2ccccc2)n1C	2.5%	-7.9%	35.3%	14.9%
O=C(NCc1nnc(SCc2ccc(F)cc2)n1-c1ccccc1)C12CC3CC(CC(C3)C1)C2	-10.8%[2.32 µM]	-3.3%	?	9.28µM*
CCCn1c2c(c(O)c(C(=O)Nc3ccccc3)c1=O)CCCC2	-15.3%	1.4%	-2.8%	51.7%
CCOC(=O)N1CCN(C(=O)c2ccccc2N(Cc2ccccc2)S(=O)(=O)c2ccccc2)CC1	-3.1%	-4.4%	21.9%	4.65µM*
CC(C)Nc1nc2ccccc2c(=O)[nH]1	-5.2%	-1.1%	10.4µM*	-14.0%
O=S1(=O)CCO[C@H]2Cc3ccccc3[C@H]2N1Cc1ccccc1F	-25.6%	5.8%	-39.9%	0.0%
Cc1ccccc1OCC(=O)N/N=C/c1ccc2c(c1)OCCO2	-3.1%	-20.5%	2.62µM*	-1.1%
O=C(CCc1ccc(S(=O)(=O)N2CCOCC2)cc1)N/N=C/c1cccc(O)c1	0.8%	?	14.7µM*	?
CCOC(=O)CSc1ccc(S(=O)(=O)N2CCC(C)CC2)cc1[N+](=O)[O-]	-3.5%	36.4%	274.0%	-5.5%
CC1(C)CC(=O)C=C(NC2CCCCCCC2)C1	5.9%	11.3%	3.7µM*	?
COc1ccc(OC)c(S(=O)(=O)N2CCN(c3ccccc3)CC2)c1	-1.9%	-13.8%	0.0%	-7.9%
O=C1Nc2ccccc2C12NCCc1c2[nH]c2ccccc12 (centres undefined)	-2.8%	-4.1%	.	6.57µM*
CCCCn1c(C)cc2c(c1=O)C1O[C@](c3ccc(OC)cc3)(Cc3cc(OC)c(OC)cc31)O2	.	5.7%[6.58 µM]	1.51µM*	?
O=C(O)c1ccc(Oc2ccc(C(F)(F)F)cn2)cc1	-17.6%	-0.1%	16.1%	-4.1%
O=C(N1CCOCC1)C1(c2ccccc2)CCCCC1	-1.3%	-2.4%	17.3%	-3.2%
CC(=O)NNC(=O)CCn1c2c(c3ccccc31)CCCC2	66.8%	3.0%	87.3%	-12.1%
CCCCCn1c(=S)[nH]c2cc(C(=O)N3CCCC3)ccc2c1=O	10.9%	2.1%	23.0%	?
COC(=O)c1ccc(NC(=O)C(=O)N2CCN(C(=S)Nc3ccc(C)cc3)CC2)cc1	-3.5%	5.3%	0.37µM*	-18.9%
CC(C)(C)c1ccc(C(=O)c2c[nH]c(C(=O)NCc3cccnc3)c2)cc1	-2.1%	9.7%	5.22µM*	8.28µM*
CC1=CC2=NC(=O)/C(=C\c3cc(C)n(-c4ccccc4)c3C)C(=N)N2O1	-5.5%	24.4%	?	?
O=S(=O)(c1ccc(S(=O)(=O)N2CCCN(Cc3ccccc3)C2)cc1)N1CCCCCC1	2.5%	-0.9%	77.5%	?
CCOC(=O)N1CCN(Cc2nc3c(c(=O)n(C)c(=O)n3C)n2Cc2ccccc2C)CC1	13.5%	6.3%	?	10.4µM*
COc1ccc(CN(Cc2cc3cc(OC)c(OC)cc3[nH]c2=O)C(=O)NC2CCCCC2)cc1	-4.3%	15.8%	1.65µM*	.
O=C1CN(S(=O)(=O)c2ccc(F)cc2)c2ccccc2N1	1.3%	1.6%	-12.2%	42.3%
Cc1occc1C(=O)N/N=C/C=C/c1ccccc1	73.6%	-0.9%	7.7%	112.6%
O=C(CSc1nc2ccccc2c(=O)n1-c1ccccc1)N1CCC1	-2.9%	-0.8%	?	?
O=C(O)c1cccc(NC(=O)c2ccc3c(c2)C(=O)N(c2ccccc2)C3=O)c1	-2.4%	-2.3%	1.6%	-30.8%[0.00184 µM]

Screening data: PubChem BioAssay, National Center for Advancing Translational Sciences (NCATS)
